Pf Dd2 growth – inhibitors of Plasmodium falciparum Dd2 growth. P. falciparum Dd2 growth, SYBR Green, 72 h. Potency, µM (series often up to 28.9 µM), without a hit: at the top dose activity, negative = inhibition, most hits filed as inhibitors. 120,000 tested, 4.3% active. AID 1347417; active = well fitted inhibition curve with a large enough effect;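 note: plate controls were DMSO vehicle for no effect and reference drug for full effect; nearly all actives have a fitted effect of over 65% in size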
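Readout: SYBR Green fluorescence, 485 nm excitation, 535 nm emission, after ~16 h lysis at 37C. Before that, Dd2-infected red cells (2.5% hematocrit) grew 72 h with compound, 29 uM top final concentration.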
The depositor's hits bear a star; [ ] = remark or other dose. This excerpt belongs to a sample that is enriched for hits. Potency is the fitted concentration of half-maximal effect.

Results for Cc1ccccc1NC1CCn2c(nc(C)c2C(=O)Nc2ccccc2)C1 (centres undefined) ?
Pf Dd2 growth: inactive

Results for Cc1ccc(N2CCC(N)C2=O)cc1C (centres undefined) ?
Pf Dd2 growth: inactive

How did CCn1c(SCC(=O)Nc2cc(Cl)ccc2OC)nc2c([nH]c3ccccc32)c1=O do in these assays?
Pf Dd2 growth: inactive

What do the screens show for `Cn1c(=O)c2c(c3ccccc31)OC(=O)CC2c1cccc(Cl)c1` (centres undefined)?
Pf Dd2 growth: 23%

What do the screens show for `Cn1nccc1C(=O)N1CCC(N2CC(OCC3CC3)C23CCOCC3)CC1` (centres undefined)?
Pf Dd2 growth: -20%

Results for O=C(c1cccc(Cl)c1)N1CCC(c2nc3c(nnn3Cc3ccc(F)cc3F)c(=O)[nH]2)CC1 ?
Pf Dd2 growth: 2µM*

Results for O=C(c1ccccc1)N1CCC(c2n[nH]c(=O)n2-c2ccccc2)CC1 ?
Pf Dd2 growth: -14%

What do the screens show for `Cc1ccc2nc(-c3ccncc3)c(Nc3ccccc3C)n2c1`?
Pf Dd2 growth: -22%

How did CC(=O)N1CCN(c2nc3c(s2)CC(C(=O)Nc2cc(F)cc(F)c2)CC3)CC1 (centres undefined) do in these assays?
Pf Dd2 growth: 4.5µM*

How did N#Cc1ccc(C(=O)Nc2ccc3n(c2=O)C[C@H]2C[C@@H]3CN(C(=O)c3ccccn3)C2)cc1 do in these assays?
Pf Dd2 growth: -23%

What do the screens show for `COCCOc1ccc2c(n1)CCN(C(=O)Cc1cccc(OC)c1)C2`?
Pf Dd2 growth: -24%

Results for Cn1cc(-c2ccc(F)c(Cl)c2)c2nc(CO)cn2c1=O ?
Pf Dd2 growth: -1%[44.1 µM]

Results for COC(=O)[C@@H]1Cc2c([nH]c3ccccc23)[C@H]2C[C@@H](NCCN3CCOCC3)C[C@@H](c3ccc(F)cc3)N21 ?
Pf Dd2 growth: -15%

Results for CO[C@H]1[C@H](NC(=O)Cc2ccccc2)c2ccccc2C12CCNCC2 ?
Pf Dd2 growth: -6%

What do the screens show for `O=C(c1ccccc1)N1CCc2c(n(Cc3ccccc3)n(-c3ccccc3)c2=O)C1`?
Pf Dd2 growth: -1%[44.1 µM]

How did Clc1cccc(CN2CC[C@H](c3nc4ccccc4s3)C2)c1 do in these assays?
Pf Dd2 growth: inactive

Results for O=C(CSc1nc(=O)[nH]c2c1CCC2)NCc1ccccc1 ?
Pf Dd2 growth: 10%

Results for Cc1ccc(NC(=O)Nc2nnc(N(CC(C)C)CC(C)C)s2)cc1Cl ?
Pf Dd2 growth: -10%

How did COc1ccccc1CNC(=O)C1Cn2cccc2C(=O)N1Cc1cccnc1 (centres undefined) do in these assays?
Pf Dd2 growth: 4.5µM*

Results for Cc1ccccc1CC(=O)NC1CCN(c2cc(-c3ccccc3)[nH]n2)C1 (centres undefined) ?
Pf Dd2 growth: -14%

How did CCN(C(=O)Cn1c(SCC(=O)NCc2ccccc2)nc2ccccc21)c1cccc(C)c1 do in these assays?
Pf Dd2 growth: -23%

What do the screens show for `O=C(c1ccc2c(Cl)c3c(nc2c1)CCCC3)N1CCN(c2cccc(Cl)c2)CC1`?
Pf Dd2 growth: -19%

How did Cc1cnc(C2CC2)n1C1CCCN(C(=O)C2CC2)C1 (centres undefined) do in these assays?
Pf Dd2 growth: inactive

How did COc1ccc(C(=O)N2CCCn3nc(C)c(-c4ccccc4-c4ccccc4)c32)cn1 do in these assays?
Pf Dd2 growth: inactive

Results for CCC(=O)C1=C(c2ccc(OC)c(OC)c2)N(C(=O)CC)n2c(nnc2-c2ccc(C)cc2)S1 ?
Pf Dd2 growth: -4%

Results for CCc1cccc(C)c1NC(=O)Cn1c(N(C)Cc2ccccc2)nc(C)cc1=O ?
Pf Dd2 growth: 11µM*

What do the screens show for `CN1CCCN(C[C@@H]2CN(C(=O)c3cccn3C3CC3)C[C@@H]2CO)CC1`?
Pf Dd2 growth: -4%

What do the screens show for `Cc1cc(CN(C)c2cc(C3CC(N)C3)nc(N)n2)no1` (centres undefined)?
Pf Dd2 growth: -5%

Results for Cc1ccncc1NC(=O)CC1=C2CCCCC2N(C)C1=O (centres undefined) ?
Pf Dd2 growth: 0%

What do the screens show for `CCCCN(C)CCCNC(=O)Cn1ncc2c3ccccc3n(Cc3cccc(Cl)c3)c2c1=O`?
Pf Dd2 growth: 5.6µM*

What do the screens show for `Cc1ccc(CNC(=O)c2ccc3nc(SCc4ccc(F)cc4)[nH]c3c2)cc1`?
Pf Dd2 growth: inactive

What do the screens show for `CC1CCC(NC(=O)c2cc3n(n2)CC(c2ccc4c(c2)OCO4)OC3)CC1` (centres undefined)?
Pf Dd2 growth: -25%

How did Cn1cnc(S(=O)(=O)N2CCC(N3C(=O)C4(CCCCC4)C3c3ccncc3)CC2)c1 (centres undefined) do in these assays?
Pf Dd2 growth: -16%

What do the screens show for `COC1CCC12CCN(C(=O)c1ccc3[nH]ccc3c1)CC2` (centres undefined)?
Pf Dd2 growth: -15%

Results for O=C(C1CCCC1)N1CCc2nc(-c3ccc(Cl)cc3)nc(-c3ccccc3)c2C1 ?
Pf Dd2 growth: inactive

How did Cc1cc(C)c(CNC(=O)c2nc(-c3ccc(CO)cc3)cc3c2ccn3C)c(=O)[nH]1 do in these assays?
Pf Dd2 growth: -14%[44.1 µM]

What do the screens show for `Cn1nccc1C(=O)N1CCCCCCNC(=O)[C@@H]2CCCC[C@@H]21`?
Pf Dd2 growth: 4%

What do the screens show for `COCC1CCCCN1C(=O)c1ccc2oc(CCc3ccccc3)nc2c1` (centres undefined)?
Pf Dd2 growth: -11%

How did O=C(Cn1cccn1)N1C[C@@H](COCC2CC2)[C@H](c2ccncc2)C1 do in these assays?
Pf Dd2 growth: inactive

What do the screens show for `COc1ccc2[nH]cc(CCNC(=O)C3N(C(C)C)C(=O)C34CCCC4)c2c1` (centres undefined)?
Pf Dd2 growth: -5%

What do the screens show for `COCCn1ncc(N2CCCC(CC(=O)N(C)Cc3ccccc3)C2)cc1=O` (centres undefined)?
Pf Dd2 growth: -20%

How did CCc1cccc(NC(=O)c2c(C)oc3ncnc(N4CCCCC4)c23)c1 do in these assays?
Pf Dd2 growth: -10%

Results for COc1ccc(CCc2nc3nccc(-c4ccc(OC)c(OC)c4)n3n2)cc1OC ?
Pf Dd2 growth: 13µM*

Results for CCn1cc(S(=O)(=O)NCCc2noc(-c3ccncc3)n2)cn1 ?
Pf Dd2 growth: 38%

How did COc1ccc(-c2cn3cc(C(=O)NCC(N)=O)nc3c(=O)n2CC2CC2)c(F)c1 do in these assays?
Pf Dd2 growth: -28%

Results for CCCCN1CCN(c2nc(-c3ccccc3)nc3c2CCNC3)CC1=O ?
Pf Dd2 growth: 11µM*

Results for CC(C)c1ccc(N2C(=S)N[C@H]3[C@@H](O)[C@H](O)C[C@@H](C(=O)N(C)Cc4ccccc4)[C@H]32)cc1 ?
Pf Dd2 growth: 13µM*

How did CC(C)C[C@@H]1N[C@H](C(=O)NC2CCCC2)Cc2c[nH]c3cccc1c23 do in these assays?
Pf Dd2 growth: 13µM*

What do the screens show for `COc1cc(CN2CCc3nc(N4CCN(c5ccccc5F)CC4)ncc3C2)ccc1OC(C)C`?
Pf Dd2 growth: -13%

How did COc1ccc([S+](=O)([O-])c2nnn3c2nc(NCc2ccncc2)c2ccccc23)cc1 do in these assays?
Pf Dd2 growth: -15%

How did COc1ccc(CN(C(=O)Nc2ccc(C)c(F)c2)C2CCN(C(C)=O)CC2)cc1 do in these assays?
Pf Dd2 growth: 7%
